Compound activity (PubChem BioAssay)
This is a sample that favours compounds with a hit; in the whole collection about 0.51% have one here.
Tat export inh: E. coli Tat export inhibitors, primary screen, MC4100, TorA-mCherry reporter, fluorescence, single point; inhibition, % at 10 µM; hit rate 0.036% among 340,000;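 active = mean replicate inhibition at least 50% and at least half of replicates individually reaching 50%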;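 note: exported cargo escapes ClpAP degradation while cytoplasmic cargo is degraded and loses fluorescence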
phage Ecoli inh: growth loss of phage-infected E. coli, primary screen, RecBCD inhibitor project, absorbance, with phage, HTS; inhibition, % at 11.9 µM; hit rate 0.26% among 360,000; in the data active = inhibition above about 11%
E coli growth-1: E. coli V3065 growth inhibition, primary screen, counter-screen for AddAB inhibitor project, absorbance, OD600; inhibition, % at 11.9 µM; hit rate 0.27% among 330,000; 18 h;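 active = inhibition above the campaign's mean inhibition across all tested compounds plus 3 SD, cut at about 9.9% in these data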;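 note: uninfected addAB+ strain grown without phage in ampicillin broth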
AddAB inh: growth inhibition of E. coli expressing H. pylori AddAB, primary screen, AddAB inhibitor project, absorbance | inhibition, % at 11.9 µM | hit rate 0.29% among 330,000 | AID 435030, 2010; in the data active = inhibition above about 12%
E coli growth-2: E. coli growth inhibition, primary screen, OD600 | Escherichia coli growth, 23 h; active compounds read low | OD600 absorbance (concentration not given with the values) | hit rate 0.21% among 330,000;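 active = OD600 absorbance below the run mean of sample wells minus 3.6 SD, in any replicate, cut at about 0.56 in these data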
RecBCD conf: growth loss of phage-infected RecBCD+ E. coli, confirmation, RecBCD inhibitor project, absorbance, E. coli V66, T4 gene 2 phage; shares compounds with phage Ecoli inh; E. coli V66 + T4 2- phage, growth OD; inhibition, % at 11.9 µM; hit rate 45% among 890;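 active = mean inhibition over triplicates exceeding the hit threshold derived in the original primary screen, cut at about 11% in these data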
Ecoli viability: E. coli viability inhibition, counter-screen for RecBCD inhibitor project, absorbance, high throughput. hit rate 29% among 890. shares compounds with phage Ecoli inh. AID 651983, 2013. inhibition, % at 11.9 µM. absorbance (OD) growth; in the data active = inhibition above about 20%;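 note: E. coli strain V66 grown with compound alone and no phage infection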
AddAB phage OD: growth loss of phage-infected AddAB-carrying E. coli, confirmation, counter-screen for RecBCD inhibitor project, absorbance, E. coli V3065, T4 phage. shares compounds with phage Ecoli inh. E. coli expressing H. pylori AddAB + T4 phage, OD growth; gene 2 mutant T4, recBCD-deleted host. inhibition, % at 11.9 µM. hit rate 45% among 890. AID 651984, 2013;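 active = mean inhibition above the solvent-only control wells' mean plus 3 SD, cut at about 22% in these data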;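 note: higher means less bacterial growth from phage killing when AddAB is blocked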
Large screens that a line does not name were inactive (follow-up assays come after a bar, where shown).

O=C(NNC(=O)c1ccc2c(c1)OCO2)NC12CC3CC(CC(C3)C1)C2	phage Ecoli inh 13 | RecBCD conf inactive | Ecoli viability inactive | AddAB phage OD inactive
COc1ccc(C=NNC(=S)SCN2C(=O)C3CCC(C)(C2=O)C3(C)C)cc1 (configuration not stated)	none (no result: Tat export inh, phage Ecoli inh, E coli growth-1, AddAB inh)
CCOC(=O)C1C2COc3ccccc3C2N2C(=O)N(c3cccc(F)c3)C(=O)[C@]12C (some centres not stated)	none (no result: Tat export inh, phage Ecoli inh, E coli growth-1, AddAB inh)
O=C(NC(Cc1ccc(Br)cc1)C(=O)O)OCC1c2ccccc2-c2ccccc21 (configuration not stated)	none (no result: Tat export inh, phage Ecoli inh, E coli growth-1, AddAB inh)
Cc1noc(NS(=O)(=O)c2ccc(N)cc2)c1C	phage Ecoli inh 11 | RecBCD conf inactive | Ecoli viability inactive | AddAB phage OD 23
NC(=S)NN=Cc1nccc2ccccc12	phage Ecoli inh 20.7, E coli growth-2 0.459 (no result: E coli growth-1, AddAB inh) | RecBCD conf 28.9 | Ecoli viability 38.9 | AddAB phage OD 31.8
COc1ccc(C(O)=Cc2nc3ccccc3n(-c3ccccc3)c2=O)cc1	none (no result: Tat export inh, phage Ecoli inh, E coli growth-1, AddAB inh)
Cn1cc(S(=O)(=O)N2CCOCC2)cc1C(=O)Nc1ccc(Cl)cc1	none
Brc1cc(Br)c2nc(-c3cccs3)ccc2c1	none
Cc1cc(OC(F)F)ccc1NC(=O)Nc1ccc([N+](=O)[O-])cc1	phage Ecoli inh 13.0 | RecBCD conf inactive | Ecoli viability inactive | AddAB phage OD inactive
O=C1/C(=C/c2cccnc2)Oc2cc(OS(=O)(=O)c3ccccc3)ccc21	Tat export inh inconclusive (no result: phage Ecoli inh)
O=C(Nc1cccc(Cl)c1)c1cccc(Oc2ccc([N+](=O)[O-])cc2Cl)c1	none
C=CCc1cccc(/C=N/NC(=O)CCCNc2ccc(C)cc2)c1O	phage Ecoli inh 12 (no result: E coli growth-2) | RecBCD conf inactive | Ecoli viability inactive | AddAB phage OD inactive
O=C(CC1CC=CCCC(Cc2ccc(F)cc2)C(=O)OCC(Cc2ccccc2)NC1=O)NCCO (configuration not stated)	none (no result: Tat export inh, phage Ecoli inh, E coli growth-1, AddAB inh)
CCC(C)(C(=O)NC1CCCCC1)N(Cc1cccs1)C(=O)c1ccc(=O)[nH]c1 (configuration not stated)	phage Ecoli inh 12 | RecBCD conf inactive | Ecoli viability inactive | AddAB phage OD inactive
c1nc(SSc2ncnc3nc[nH]c23)c2[nH]cnc2n1	phage Ecoli inh 24 (no result: E coli growth-1, AddAB inh, E coli growth-2) | RecBCD conf 58 | Ecoli viability 58 | AddAB phage OD 75
c1ccc(CSc2ccc(-c3ccccn3)nn2)cc1	phage Ecoli inh 11 | RecBCD conf inactive | Ecoli viability inactive | AddAB phage OD inactive
C#CCOCCOCCOCCNc1nc(N2CCN(C(=O)C(CCC(=O)O)n3cc(C(N)C(C)CC)nn3)CC2)nc(N2CCN(C(=O)C(C(C)CC)n3cc(C(N)Cc4ccc(O)cc4)nn3)CC2)n1 (configuration not stated)	none (no result: Tat export inh, phage Ecoli inh, E coli growth-1, AddAB inh)
CCc1nnc(NS(=O)(=O)c2ccc(N)cc2)s1	phage Ecoli inh 12 | RecBCD conf inactive | Ecoli viability inactive | AddAB phage OD inactive
CO[C@@]1(NC(=O)Cc2cccs2)C(=O)N2C(C(=O)O)=C(COC(N)=O)CS[C@@H]21	phage Ecoli inh 27 (no result: E coli growth-2) | RecBCD conf 94 | Ecoli viability 104 | AddAB phage OD 101
CC(=O)c1ccc(NC(=O)Nc2cccc(Cl)c2)cc1	phage Ecoli inh 10.9, E coli growth-2 0.512 | RecBCD conf inactive | Ecoli viability inactive | AddAB phage OD inactive
O=c1c(-c2c(O)cc(O)c3c2OC(c2ccc(O)cc2)CC3)c(-c2ccc(O)cc2)oc2cc(O)cc(O)c12 (configuration not stated)	none (no result: Tat export inh, phage Ecoli inh, E coli growth-1, AddAB inh)
CCOC(=O)Nc1ccc(S(=O)(=O)Nc2onc(C)c2C)cc1	none (no result: Tat export inh)
CC(C)C[C@H](NC(=O)N1CCCCCC1)C(=O)O	phage Ecoli inh 55.5 | RecBCD conf inactive | Ecoli viability inactive | AddAB phage OD inactive
Oc1ccc(Cl)cc1CNCc1ccc(Cl)cc1	none
Fc1ccc(NC(=S)Nc2ccccc2OC(F)F)cc1Cl	phage Ecoli inh 13 | RecBCD conf inactive | Ecoli viability inactive | AddAB phage OD inactive
Nc1ccc(S(=O)(=O)Nc2ncccn2)cc1	phage Ecoli inh 11 | RecBCD conf inactive | Ecoli viability inactive | AddAB phage OD inactive
O=C(Nc1ccccc1)Nc1cc(OCC(F)(F)F)cc(OCC(F)(F)F)c1	phage Ecoli inh 16 (no result: E coli growth-1, AddAB inh) | RecBCD conf inactive | Ecoli viability inactive | AddAB phage OD inactive
O=C(Oc1c(CN2CCOCC2)cc(Cl)c2cccnc12)c1ccccc1	none
C#CCOCCOCCOCCNc1nc(N2CCN(C(=O)CCCCCCCCCCNC(=O)C(CCSC)n3cc(CCO)nn3)CC2)nc(N2CCN(C(=O)CCCCCCCCCCNC(=O)C(C(C)O)n3cc(C)nn3)CC2)n1 (configuration not stated)	none (no result: Tat export inh, phage Ecoli inh, E coli growth-1, AddAB inh)
CN(C)C1=NCC(Cc2ccccc2)N1CCCC1CCCCC1 (configuration not stated)	none (no result: Tat export inh, phage Ecoli inh, E coli growth-1, AddAB inh)
Cn1cc(CC(=O)N2CCN(c3ccccc3F)CC2)c2ccccc21	phage Ecoli inh 84 | RecBCD conf inactive | Ecoli viability inactive | AddAB phage OD inactive
CSCCC(NC(=O)NCc1ccc(F)cc1)C(=O)O (configuration not stated)	none (no result: Tat export inh, phage Ecoli inh, E coli growth-1, AddAB inh)
O=C(Nc1cccc(Cl)c1)Nc1nnc(-c2ccncc2)s1	phage Ecoli inh 13.5 | RecBCD conf inactive | Ecoli viability inactive | AddAB phage OD inactive
CCOc1ccc2c(c1)S/C(=C\c1cccs1)C(=O)N2	phage Ecoli inh 53.8 | RecBCD conf inactive | Ecoli viability inactive | AddAB phage OD inactive
CN1CCN(Cc2cc(COCc3ccccc3)c3cccnc3c2O)CC1	none (no result: E coli growth-2)
CCC1=C(OC(=O)N(CC)CC)N2C(=O)OC(=NCCc3c[nH]c4ccccc34)[C@]2(C)C2C1=CCC1C(=O)N(CC)C(=O)C12 (some centres not stated)	none (no result: Tat export inh, phage Ecoli inh, E coli growth-1, AddAB inh)
COc1ccc(C2C=CCN(C(=O)C3CCCCC3)CC(=O)N2Cc2ccc(F)cc2)cc1 (configuration not stated)	none (no result: Tat export inh, phage Ecoli inh, E coli growth-1, AddAB inh)
COC(=O)c1ccc(NC(=O)Nc2ccccc2F)cc1	none
CCCOC(=O)C(=CC=Cc1ccco1)NC(=O)c1ccccc1	none (no result: Tat export inh, phage Ecoli inh, E coli growth-1, AddAB inh)
O=C1c2ccccc2C(=O)c2c1ccc(O)c2O	phage Ecoli inh 15.0 (no result: E coli growth-1, AddAB inh, E coli growth-2) | RecBCD conf inactive | Ecoli viability inactive | AddAB phage OD inactive
COC(=O)C1=C(C)N(Cc2ccccc2C(F)(F)F)C(=NCc2ccccc2)NC1c1ccc(C(F)(F)F)cc1 (configuration not stated)	phage Ecoli inh 13.3 (no result: Tat export inh, E coli growth-1, AddAB inh, E coli growth-2) | RecBCD conf inactive | Ecoli viability inactive | AddAB phage OD inactive
O=C(C1=CC(C2CC2)CC(OCc2ccc(CO)cc2)O1)N1CCN(Cc2ccccc2)CC1 (configuration not stated)	none (no result: Tat export inh, phage Ecoli inh, E coli growth-1, AddAB inh)
O=C(O)c1c[nH]c2c([N+](=O)[O-])cccc2c1=O	phage Ecoli inh 11 (no result: E coli growth-1, AddAB inh) | RecBCD conf inactive | Ecoli viability inactive | AddAB phage OD inactive
CCOC1OC(C(=O)NC2CC2)=CC(C2CCCCC2)C1CCCO (configuration not stated)	none (no result: Tat export inh, phage Ecoli inh, E coli growth-1, AddAB inh)
